PERK inhibitor: inhibitors of human PERK kinase; AID 1416; Q9NZJ5; actives 0.17% (n = 220,000); CHO PERK-DD fusion, SEAP luminescence translation reporter; inhibition, % at 5.6 µM;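 active = inhibition above the mean inhibition of all tested compounds plus 3 SD, set separately per screening campaign, cut at about 2.9% in these data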;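 also: PERK kinase domain activated by AP20187 dimerizer at 100 nM; 0% = DMSO with dimerizer and 100% = rapamycin at 8.4 µM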
PABP FP inh: blocks human PABP binding to poly(A) RNA | P11940 | fluorescence polarization | inhibition, % at 35 µM | actives 1% (n = 290,000);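 also: calls also rest on retests at 20 µM and on dose response follow-up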
Target sequence (P11940 whole entry, looked up): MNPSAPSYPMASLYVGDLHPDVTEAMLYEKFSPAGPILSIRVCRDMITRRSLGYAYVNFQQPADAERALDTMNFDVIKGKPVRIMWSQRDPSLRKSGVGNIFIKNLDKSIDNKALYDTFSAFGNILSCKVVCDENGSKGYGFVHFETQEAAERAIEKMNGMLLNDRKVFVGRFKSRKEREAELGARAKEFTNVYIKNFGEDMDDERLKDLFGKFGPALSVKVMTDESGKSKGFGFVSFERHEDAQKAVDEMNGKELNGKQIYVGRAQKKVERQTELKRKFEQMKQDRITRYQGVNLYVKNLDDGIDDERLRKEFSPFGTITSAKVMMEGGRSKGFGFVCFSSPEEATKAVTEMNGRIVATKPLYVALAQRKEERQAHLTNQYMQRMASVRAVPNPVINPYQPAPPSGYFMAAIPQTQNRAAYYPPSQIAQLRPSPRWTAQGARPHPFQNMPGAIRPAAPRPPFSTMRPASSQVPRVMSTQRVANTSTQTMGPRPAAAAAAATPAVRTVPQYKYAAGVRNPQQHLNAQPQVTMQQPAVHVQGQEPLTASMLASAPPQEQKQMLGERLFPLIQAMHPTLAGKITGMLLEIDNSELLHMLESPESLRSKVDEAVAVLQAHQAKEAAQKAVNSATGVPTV
PABP1 MLLE inh: blocks PAM2 peptide binding to the PABP1 MLLE domain. inhibition, % at 20 µM. P11940. actives 0.36% (n = 360,000). GST-MLLE / FITC-PAM2 fluorescence polarization; in the data active = inhibition above about 35%, passing the limit was not always enough;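 also: plate controls were DMSO wells with GST-MLLE for no effect and wells lacking GST-MLLE protein for full effect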
eIF4H inh: inhibitors of RNA binding by human eIF4H; inhibition, % at 35 µM; eIF4H fluorescence polarization binding assay; actives 0.94% (n = 290,000); Q15056;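 also: calls also rest on retests at 20 µM and on dose response follow-up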
eIF4E-4G inh: blocks eIF4E binding to eIF4G | AID 782 | P63073+Q04637 | actives 0.37% (n = 220,000) | inhibition, % at 21.7 µM | TR-FRET eIF4E-eIF4GI(517-606) binding, 2 h;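 active = inhibition above about 30%, limit read from the data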;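 also: 0% = full FRET control wells and 100% = background wells lacking eIF4GI fragment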
Active calls of the source: *; i = inactive; ? = inconclusive; · = no result given; + = active, no number; ! = not confirmed by another sample; [ ] = remark or other dose. Most compounds without a hit are left out; they make up all but 1.6% or so of the library. Unless noted, no rule for the calls is given here.

SMILES	PERK inhibitor	PABP FP inh	PABP1 MLLE inh	eIF4H inh	eIF4E-4G inh
Cc1cc(C)nc(SCNC(=O)c2ccccc2)n1	1	-2	43*	3	3
O=C(O)c1ccccc1NS(=O)(=O)c1cccc(-n2sc3ccccc3c2=O)c1	·	59*	11	47*	·
COC(=O)c1c(NC(=O)CN2C(=O)NC3(CCC(C)CC3)C2=O)sc2c1CCC2 (stereo not drawn)	·	·	12	·	·
Cc1cccc(NC(=S)N/N=C2/CCCCc3ccccc32)c1	-1	-10	34	12	5
N#C/C(=N\Nc1ccc(Cl)cc1)C(=O)c1ccccc1	0	-4	14	-3	62*[fluorescence artefact?]
Cc1cccc(-n2c(N)cc(=O)nc2SCC(=O)Nc2cc(C)on2)c1	0	6	40*	-6	-3
CC1=NOC2(C1)/C(=N/O)CCC/C2=N\O (stereo not drawn)	1	1	-7	12	5
O=[N+]([O-])c1ccc(/C=C/C2=NN(c3ccccc3)C(c3ccco3)C2)o1 (stereo not drawn)	1	0	-91	42	6
C=CCNC(=S)NNC(=O)c1ccco1	1	-1	-13	-8	-3
O=c1c2c3c(sc2n2c(=S)[nH]nc2n1-c1ccccc1)CCC3	0	-6	-66	-5	38*
O=C(NC(C(=O)O)c1ccccc1)c1ccccc1 (stereo not drawn)	0	11	0	-8	-4
Cc1c(C(=O)C(=O)NCCc2ccc(S(N)(=O)=O)cc2)c2ccccc2n1C	1	+	-6	93*	20
O=C(NC1CCCCCC1)C(=S)N1CCOCC1	2	-12	44*	6	0
Cc1ccccc1/C=N/Nc1nc2ccccc2[nH]1	-1	25	-84	-1	0
O=C(/C=C/c1cccc2ccccc12)c1ccncc1	-1	1	25	-5	1
Cc1ccc(S(=O)(=O)c2ccc(Cl)cc2)cc1S(=O)(=O)N1CCN(C)CC1	-1	2	10	5	6
Cc1cc(OCc2ccc(C(=O)n3cccn3)o2)ccc1Cl	1	0	5	13	2
O=C1S/C(=C\c2ccc(N3CCOCC3)o2)C(=O)N1Cc1c(F)cccc1Cl	0	8	i	24	9
O=C(/C=C/c1ccco1)Nc1cccc(C(=O)Nc2ccccc2C(=O)O)c1	2	74*	-20	89*	7
NC1=NC(=Nc2cccc(S(N)(=O)=O)c2)c2ccccc21	4.0*	2	-6	-11	0
Cc1ccc(C2C(C#N)=C(N)Oc3c2oc(CO)cc3=O)o1 (stereo not drawn)	·	56	4	45*	-6
C=CCn1c(-c2cccc(OC)c2OC)n[nH]c1=S	-1	?	-23	0	-1
COc1ccccc1C1Nc2cccc3cccc(c23)N1	0	?	13	?	0
O=C(CN1CCOCC1)NN=C1CCCCCCCCCCC1	1	57*	4	+	4
CNC(=S)NN=C(C)c1ccc(OC)cc1O	·	·	43*	·	·
SMILES	PERK inhibitor	PABP FP inh	PABP1 MLLE inh	eIF4H inh	eIF4E-4G inh
O=C(CSc1nc2ncc(Cl)cc2[nH]1)NCC(=O)Nc1ccc(F)c(F)c1F	-1	11	-25	-4	-2
Cc1cccc(C)c1OCC(=O)N/N=C/C=C/c1ccco1	1	6	10	88	0
COc1ccc(CCNC(=O)CN(c2ccc(OC)c(OC)c2)S(C)(=O)=O)cc1	0	6	-3	25	2
O=C(NCCc1ccc(C(F)(F)F)cc1)C1CCC(=O)N(CCCc2ccccc2)C1 (stereo not drawn)	·	4	-5	-1	·
CC1CS(=O)(=O)CCN1N=Cc1ccc([N+](=O)[O-])o1 (stereo not drawn)	·	·	4	·	·
N=C1CCC(=N)c2c1c(O)c1ccccc1c2O	1	?	62	?	16
Cc1ccc(NC(=O)COC(=O)CN2C(=O)C3CCCCC3C2=O)cc1C (stereo not drawn)	·	·	15	·	·
COc1ccc(-c2nnc(NC(=O)c3cccs3)s2)c(OC)c1	0	1	0	55*	14
CCOc1cc(CNc2ccc3c(c2)CCC3)ccc1OC	-1	27	·	11	4
COc1ccc(C2CC(=O)Oc3c(C(CCN4CCCC(C)C4)c4ccc(N(C)C)cc4)c(OC)cc(OC)c32)cc1 (stereo not drawn)	·	0	1	4	43*
COCCn1c(C)cc(C(=O)COC(=O)c2cccc(O)c2)c1C	0	4	-5	4	-10
CC(C)C1Nc2ccc(C(=O)O)cc2C2C=CCC21 (stereo not drawn)	0	66	29	96*	4
CN1/C(=C\C(=O)COC(=O)Cn2nnc(-c3ccccc3)n2)C(C)(C)c2ccccc21	0	7	-45	6	-27
CCOc1ccc(NC(=O)N(CCN(C)C)C(C)c2cccnc2)cc1 (stereo not drawn)	0	7	4	-6	88*
CN1CCN(c2c(F)cc3c(=O)c(C(=O)O)cn4c3c2SCC4)CC1	0	61*!	8	97*!	2
CCN1CCCC1CNC(=O)c1ccc2c(c1)NC(=O)/C(=C\c1ccc(OC)c(OC)c1)S2 (stereo not drawn)	·	27	-71	2	·
COc1c(C)cc(C(=O)C2CCCN(Cc3ccc(Oc4ncccn4)cc3)C2)cc1C (stereo not drawn)	-1	0	4	3	70*
O=C(O)CCCC(=O)Nc1ccc(N2CCCC2)cc1	-1	24	13	69*	-1
CCCCN1CCc2[nH]c(=S)[nH]c(=O)c2C1	1	1	49*	-5	4
O=CNc1ccc2c3c(cccc13)-c1ccccc1-2	·	·	47*	·	·
Cc1ccnc(NS(=O)(=O)c2cc(-c3cc(C)no3)ccc2C(C)C)c1	·	13	2	8	·
CC1CCN(C(=O)c2ccc(S(=O)(=O)N3CCCCCC3)cc2)CC1	·	·	-2	·	·
COc1ccc(/C=C/C(=O)NC(=S)Nc2ccc(S(=O)(=O)Nc3nccnc3OC)cc2)cc1	1	-6	38*	-3	6
Cc1ccc(-n2c(=O)c3c4c(sc3n3c(=S)[nH]nc23)CCC4)cc1	0	6	-94	0	26
COC(=O)c1c(N)c2ccccc2[nH]c1=O	1	-8	-1	-11	2
SMILES	PERK inhibitor	PABP FP inh	PABP1 MLLE inh	eIF4H inh	eIF4E-4G inh
CCOc1ccc(S(=O)(=O)N2CCCCC2)cc1NC(=O)CSCc1c(C)noc1C	·	·	-56	·	·
Cn1c(SCn2nnc3ccccc3c2=O)nc2ccccc2c1=O	1	56	·	-16	-5
O=C(OCc1cc(=O)n2c(n1)sc1ccccc12)c1ccc2c(=O)n3c(nc2c1)CCC3	·	52*	-34	75*	·
CCCCc1c(O)nc(SCC(=O)c2ccccc2)[nH]c1=O	0	7	39*	-1	0
CCOC(=O)CSCC(NC(=O)OC(C)(C)C)C(=O)OCC (stereo not drawn)	1	2	12	6	6
CC(C)CNC1=CC(=O)CC(c2ccco2)C1 (stereo not drawn)	1	92*	6	108*	-2
CCN(CC(O)CON=C1c2ccccc2-c2ccccc21)S(=O)(=O)c1ccc(Cl)cc1 (stereo not drawn)	0	-2	1	-10	4
CCCC[n+]1c(C)sc2cc(OC)ccc21	-1	58*	-34	-4	0

Screening results as filed in PubChem BioAssay.
